From PubChem BioAssay (NCI)
This is part of a sample that, as a whole, favours compounds with a hit. Of some 83,000 tested, about 20% had one in any assay.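 Compound tested at a single concentration for 48 hours in 96-well plates; a percent growth value below 10 was scored as active.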 The source made the active and inactive calls.

Assays:
Assay in all cases: NCI-60 one-dose screen, 48 h (100 = growth as untreated, 0 = no growth, -100 = all killed)
Settings in all cases: 10 µM unless noted
HCT-15 colon = test system: HCT-15 colon
HT29 colon = test system: HT29 colon
SNB-75 CNS = test system: SNB-75 CNS
SNB-19 CNS = test system: SNB-19 CNS
U251 CNS = test system: U251 CNS
SK-MEL-5 melanoma = test system: SK-MEL-5 melanoma
UACC-62 melanoma = test system: UACC-62 melanoma
LOX IMVI melanoma = test system: LOX IMVI melanoma
SK-MEL-28 melanoma = test system: SK-MEL-28 melanoma
PC-3 prostate = test system: PC-3 prostate

Measured: growth

Cc1ccc(S(=O)(=O)NC(CCC(=O)Nc2ccc(Cl)cc2)C(=O)Nc2ccc(Cl)cc2)cc1 (stereo unspecified)
inactive: HCT-15 colon 18.9% | HT29 colon 14.2% | SNB-19 CNS 14.1% | U251 CNS 12.5% | SK-MEL-5 melanoma 21.2% | SK-MEL-28 melanoma 64.3%
active: SNB-75 CNS -17.2% | UACC-62 melanoma 2.47% | LOX IMVI melanoma 6.06%

CN(C)c1ccc(/C=C(\C#N)c2nc3ccccc3n2C)cc1
inactive: HCT-15 colon 28.5% | HT29 colon 13.7% | U251 CNS 30.3% | PC-3 prostate 35.7% | SK-MEL-5 melanoma 14.5% | UACC-62 melanoma 35% | LOX IMVI melanoma 46.2%
active: SNB-75 CNS 7.56%

Cc1nn(-c2ccc(Cl)cc2)c(=O)n1CCN1CCOCC1
active: SNB-75 CNS 7.65%
inactive: HCT-15 colon 74.2% | HT29 colon 104% | SNB-19 CNS 58.7% | U251 CNS 42.9% | SK-MEL-5 melanoma 80.3% | UACC-62 melanoma 82.8% | LOX IMVI melanoma 81.6% | SK-MEL-28 melanoma 92.9%

CCc1ccc(-c2ccc(NC3CCCCCC3)nn2)cc1S(N)(=O)=O
inactive: HCT-15 colon 96.4% | HT29 colon 91.3% | SNB-75 CNS 97.2% | SNB-19 CNS 103% | U251 CNS 95.8% | SK-MEL-5 melanoma 98.5% | UACC-62 melanoma 97.8% | LOX IMVI melanoma 100% | SK-MEL-28 melanoma 105%

Oc1[nH]c2ccc(Cl)cc2c1/C=c1/ccc2c(c1)N=C(c1ccc(F)cc1)N=2
inactive: HCT-15 colon 19.3% | HT29 colon 62.4% | SNB-75 CNS 55.6% | SNB-19 CNS 69% | U251 CNS 72% | SK-MEL-5 melanoma 59.3% | UACC-62 melanoma 69% | LOX IMVI melanoma 46.1% | SK-MEL-28 melanoma 53.7%

Cc1cc(C)c2c(n1)sc1c(Nc3ccc(Cl)cc3Cl)ncnc12
inactive: HCT-15 colon 46.2% | HT29 colon 38.9% | SNB-75 CNS 39.7% | SNB-19 CNS 32.4% | U251 CNS 25% | SK-MEL-5 melanoma 25.5% | UACC-62 melanoma 15.6% | LOX IMVI melanoma 10.2% | SK-MEL-28 melanoma 61.4%

COc1ccc(-c2nnc(SCC(=O)Nc3ccc(C(=O)/C=C/c4ccc(Cl)cc4)cc3)n2-c2ccccc2)cc1
inactive: HCT-15 colon 94.7% | HT29 colon 99.2% | SNB-75 CNS 86.5% | SNB-19 CNS 99.6% | U251 CNS 85.8% | SK-MEL-5 melanoma 92.1% | UACC-62 melanoma 83.7% | LOX IMVI melanoma 103% | SK-MEL-28 melanoma 101%

CCN(CC)c1ccc2nc3c4ccccc4c(=O)cc-3n(-c3ccccc3)c2c1
inactive: SNB-19 CNS 23.6% | U251 CNS 18.9%
active: HCT-15 colon 5.16% | HT29 colon 6.55% | SNB-75 CNS -2.25% | SK-MEL-5 melanoma -98.1% | UACC-62 melanoma -8.44% | LOX IMVI melanoma -23.2% | SK-MEL-28 melanoma 9.68%

Fc1ccc(-c2nnc(N3CCOCC3)c3ccccc23)cc1
inactive: HCT-15 colon 99.1% | HT29 colon 111% | SNB-75 CNS 101% | SNB-19 CNS 88.8% | U251 CNS 108% | SK-MEL-5 melanoma 96.9% | UACC-62 melanoma 96.1% | LOX IMVI melanoma 104% | SK-MEL-28 melanoma 106%

CC1=C(C(=O)Nc2ccc(F)cc2)C(c2ccc(C)cc2)C2=C(CC(C)(C)CC2=O)N1 (stereo unspecified)
inactive: HCT-15 colon 94% | HT29 colon 100% | SNB-75 CNS 55.7% | SNB-19 CNS 92.5% | U251 CNS 88.8% | SK-MEL-5 melanoma 94.1% | UACC-62 melanoma 86.4% | LOX IMVI melanoma 90% | SK-MEL-28 melanoma 97.1%

O=C(CCCCCCc1nc2ccc(Br)cc2[nH]1)NO
inactive: HCT-15 colon 35.9%
active: HT29 colon 1.25% | SNB-75 CNS -2.57% | SNB-19 CNS 1.94% | U251 CNS -15.4% | SK-MEL-5 melanoma -81.5% | UACC-62 melanoma -79.8% | LOX IMVI melanoma -98.9% | SK-MEL-28 melanoma -16.7%

CCN(CC)c1ccc(C(=N)c2ccc(N(C)C)cc2)cc1
inactive: HCT-15 colon 10.9% | SNB-19 CNS 28.2% | LOX IMVI melanoma 19.1% | SK-MEL-28 melanoma 26.5%
active: HT29 colon 0.0991% | SNB-75 CNS 3.16% | U251 CNS 3.54% | SK-MEL-5 melanoma -80.1% | UACC-62 melanoma 5.14%

CN1CCN(Cc2ccc(NC(=O)c3cccc(C#Cc4cnc(N)c5ncccc45)c3F)cc2C(F)(F)F)CC1
inactive: SNB-75 CNS 53.9% | SNB-19 CNS 96.4% | SK-MEL-5 melanoma 44.1% | UACC-62 melanoma 55.5%
active: HCT-15 colon -57.2% | HT29 colon -55.5% | U251 CNS -88.2% | LOX IMVI melanoma -88.8%

C#CC[C@@H]1C[C@]2(C)[C@H]3CC[C@@H]4[C@H]5C(C(=C)C)CC[C@]5(C(=O)NCCN(CCN)CCN)CC[C@@]4(C)[C@]3(C)CC[C@H]2C(C)(C)[C@H]1OC(C)=O (stereo partly specified)
inactive: HT29 colon 46.8% | SNB-75 CNS 103% | SNB-19 CNS 69.8% | SK-MEL-5 melanoma 96.5% | UACC-62 melanoma 103% | LOX IMVI melanoma 65.5% | SK-MEL-28 melanoma 105%
active: HCT-15 colon -52.9% | U251 CNS -28.4%

ClCc1cccc(CSc2ncnc3c2ncn3Cc2cccc(CCl)c2)c1
active: SNB-75 CNS -13.8% | U251 CNS -69.8% | UACC-62 melanoma 6.23% | LOX IMVI melanoma -8.54%
inactive: HCT-15 colon 20.7% | HT29 colon 13.2% | SNB-19 CNS 45.6% | SK-MEL-5 melanoma 20.2% | SK-MEL-28 melanoma 27.4%

CC[C@H](Nc1nc(N)nc(N)c1Cl)c1nc2cccc(NCc3ccc(C(=O)NO)cc3)c2c(=O)n1-c1ccccc1
active: HT29 colon 6.69% | SNB-75 CNS -3.96% | SNB-19 CNS 7.79% | U251 CNS -65.6% | SK-MEL-5 melanoma -26.3% | UACC-62 melanoma -56.8% | LOX IMVI melanoma -86.2%
inactive: HCT-15 colon 40.9%

CN1CCN(Cc2ccc(NC(=O)c3cnc(F)c(C#Cc4cnc(N)c5ncccc45)c3)cc2C(F)(F)F)CC1
active: HT29 colon 6.84% | SK-MEL-5 melanoma 8.81% | UACC-62 melanoma -4.67% | LOX IMVI melanoma 1.54%
inactive: HCT-15 colon 14.9% | SNB-75 CNS 32.7% | SNB-19 CNS 52.8% | U251 CNS 20.8%

CN(C)c1ccc(N2Cc3ccccc3OC3=C2C(=O)c2c(O)ccc(O)c2C3=O)cn1
active: HCT-15 colon -64.4% | HT29 colon -50.8% | SNB-75 CNS 0.378% | SNB-19 CNS 6.23% | U251 CNS -15.7% | SK-MEL-5 melanoma -81.3% | UACC-62 melanoma -87.4% | LOX IMVI melanoma -68.1% | SK-MEL-28 melanoma -82.8%

COc1ccc2[nH]cc(/C=C3\C(=O)Nc4ccccc43)c2c1
active: SNB-75 CNS 8.46%
inactive: HCT-15 colon 23.9% | HT29 colon 10.7% | SNB-19 CNS 73% | U251 CNS 38.8% | SK-MEL-5 melanoma 39.5% | UACC-62 melanoma 26% | LOX IMVI melanoma 21.1%

CN1CCN(Cc2ccc(NC(=O)c3cncc(C#Cc4ncc5cnccn45)c3)cc2C(F)(F)F)CC1
inactive: HCT-15 colon 56.7% | HT29 colon 27.4% | SNB-75 CNS 38.1% | SNB-19 CNS 94.5% | U251 CNS 64.2% | SK-MEL-5 melanoma 55.3% | UACC-62 melanoma 57.3% | LOX IMVI melanoma 26.5% | SK-MEL-28 melanoma 38.1%

COc1cc(/C=C/C(=O)c2ccc(NC(=O)CSc3nnc(-c4ccc(Cl)cc4)n3-c3ccccc3)cc2)cc(OC)c1OC
inactive: HCT-15 colon 49.8% | HT29 colon 74.8% | SNB-75 CNS 62.4% | U251 CNS 69.7% | PC-3 prostate 69.7% | SK-MEL-5 melanoma 55.8% | UACC-62 melanoma 68.5% | LOX IMVI melanoma 73.9% | SK-MEL-28 melanoma 97.1%

Nc1nc(N)c2cc(CNc3ccc(Cl)c(Cl)c3)ccc2n1
active: HCT-15 colon 9.76% | HT29 colon -75.2% | U251 CNS -78.1% | LOX IMVI melanoma -54.8%
inactive: SNB-75 CNS 40.1% | SK-MEL-5 melanoma 15.4% | UACC-62 melanoma 21% | SK-MEL-28 melanoma 60.1%

CC(=O)N(C)c1ccc(Nc2cc(C)[nH]c3ccc4ncnc4c23)cc1
inactive: HCT-15 colon 82.5% | HT29 colon 48% | SNB-75 CNS 55% | U251 CNS 49.9% | PC-3 prostate 50.5% | SK-MEL-5 melanoma 51.4% | UACC-62 melanoma 62.7% | LOX IMVI melanoma 36.1%

COc1ccc(C2C3CCc4ccccc4C3=NN2C(=O)c2cc(OC)c(OC)c(OC)c2)cc1O (stereo unspecified)
inactive: HCT-15 colon 109% | HT29 colon 104% | SNB-75 CNS 89.4% | U251 CNS 108% | PC-3 prostate 92.2% | SK-MEL-5 melanoma 104% | UACC-62 melanoma 105% | LOX IMVI melanoma 94.6%

COc1cc2c(cc1OCCCOc1cc3c(cc1OC)C(=O)N1CCC[C@H]1C=N3)C=CC(C)(C)O2
inactive: HCT-15 colon 89.9% | HT29 colon 99.7% | SNB-75 CNS 93.8% | U251 CNS 66.6% | PC-3 prostate 78.9% | SK-MEL-5 melanoma 66.4% | UACC-62 melanoma 81% | LOX IMVI melanoma 69.6% | SK-MEL-28 melanoma 33.2%

CCCCNCCC(O)c1cc2ccc(C(F)(F)F)cc2c2cc(C(F)(F)F)ccc12 (stereo unspecified)
active: HCT-15 colon -65.2% | HT29 colon -84.8% | SNB-75 CNS -90.5% | U251 CNS -93.7% | PC-3 prostate -85.2% | SK-MEL-5 melanoma -87.6% | UACC-62 melanoma -84.3% | LOX IMVI melanoma -71.2% | SK-MEL-28 melanoma -87.7%

O=C(Nc1ccc(Cl)c(C(F)(F)F)c1)c1ccc(Nc2ccc(Cl)nn2)cc1
inactive: HCT-15 colon 46.4% | HT29 colon 61.7% | SNB-75 CNS 84.2% | U251 CNS 51.5% | PC-3 prostate 49.6% | SK-MEL-5 melanoma 59.6% | UACC-62 melanoma 51.9% | LOX IMVI melanoma 54.7% | SK-MEL-28 melanoma 72.5%

CCCCCCCCNC(C)C(O)c1ccc(SC(C)C)cc1 (stereo unspecified)
inactive: HCT-15 colon 14.8% | SNB-75 CNS 74.8% | U251 CNS 42.5% | SK-MEL-5 melanoma 68.4% | UACC-62 melanoma 92.7% | SK-MEL-28 melanoma 74.3%
active: HT29 colon -45.4% | PC-3 prostate 7.49% | LOX IMVI melanoma -95.5%

Cc1n(Cc2ccc3ccccc3n2)cc[n+]1Cc1ccc2ccccc2c1
active: HT29 colon 6.64% | SNB-75 CNS -2.2% | SK-MEL-5 melanoma -87.6% | UACC-62 melanoma -26.6% | LOX IMVI melanoma -43.7%
inactive: HCT-15 colon 86.8% | U251 CNS 14% | SK-MEL-28 melanoma 16.1%

Nc1ccc(C(OC(=O)c2cc3ccccc3c(Cc3c(O)c(C(=O)OC(c4ccc(N)cc4)(c4ccc(N)cc4)c4ccc(N)cc4)cc4ccccc34)c2O)(c2ccc(N)cc2)c2ccc(N)cc2)cc1
active: HT29 colon 8.68% | SNB-75 CNS 8.57% | PC-3 prostate -3.26% | SK-MEL-5 melanoma -47.1%
inactive: HCT-15 colon 49.6% | U251 CNS 11.2% | UACC-62 melanoma 10.7% | LOX IMVI melanoma 24% | SK-MEL-28 melanoma 33.9%
